Hits are enriched below; roughly 3.4% of the tested compounds scored in any of these assays.
GPR151 ag = activators of human GPR151, primary screen, cell-based, PathHunter beta-arrestin, luminescence; PathHunter beta-arrestin GPR151 cells; activation, % at 11.2 µM; actives 1% (n = 650,000); AID 1508602, 2020; in the data active = activation above about 4.9%;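 also: 0% = median of compound wells and 100% = cells with positive control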
MITF inh = MITF inhibitors, primary screen, biochemical, AlphaScreen, human | Microphthalmia-associated transcription factor (Homo sapiens), O75030 | actives 0.91% (n = 650,000) | inhibition, % at 2.6 µM | AlphaScreen MITF homodimerization, bead proximity signal | AID 1259374, 2018; in the data active = inhibition above about 50%;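 also: 0% = vehicle wells with protein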
Target sequence (O75030 whole entry, looked up): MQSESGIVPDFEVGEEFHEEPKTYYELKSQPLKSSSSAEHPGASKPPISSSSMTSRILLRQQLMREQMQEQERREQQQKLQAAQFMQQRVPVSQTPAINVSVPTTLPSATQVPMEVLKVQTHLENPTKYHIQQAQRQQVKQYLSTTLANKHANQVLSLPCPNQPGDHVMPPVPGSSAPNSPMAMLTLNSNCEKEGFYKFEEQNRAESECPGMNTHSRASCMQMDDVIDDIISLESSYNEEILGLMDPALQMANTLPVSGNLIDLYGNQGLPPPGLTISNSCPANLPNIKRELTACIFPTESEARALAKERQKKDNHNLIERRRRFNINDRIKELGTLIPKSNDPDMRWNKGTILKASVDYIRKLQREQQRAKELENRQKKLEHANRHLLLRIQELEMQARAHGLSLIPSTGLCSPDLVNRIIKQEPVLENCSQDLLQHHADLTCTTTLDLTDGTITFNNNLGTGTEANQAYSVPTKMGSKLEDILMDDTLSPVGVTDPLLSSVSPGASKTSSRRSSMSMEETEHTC
TEAD-YAP inh = TEAD-YAP interaction inhibition, primary screen, TEAD-YAP interaction inhibitor project, luminescence, HEK-TIYL cells. TEAD-Gal4/YAP UAS-luciferase luminescence. inhibition, % at 9.12 µM. AID 1259422, 2018. actives 1.4% (n = 640,000); in the data active = inhibition above about 32%;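 also: 0% = median of test compound wells and 100% = reference inhibitor wells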
FBW7 act = FBW7 E3 ligase activators, primary screen, biochemical, AlphaScreen, human; F-box/WD repeat-containing protein 7 (Homo sapiens), Q969H0; AlphaScreen FBW7–phospho-cyclin E peptide binding, activator screen; normalized activity (activation), % at 26.1 µM; actives 0.13% (n = 650,000); in the data active = normalized activity above about 1.9%;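 also: purified mutant Fbw7 with reduced substrate affinity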
MITF inh conf = MITF inhibitors, retest of hits, confirmation, biochemical, AlphaScreen, triplicate; AlphaScreen MITF homodimerization, biotin/His-MITF beads; AID 1259372, 2018; shares compounds with MITF inh; actives 16% (n = 4,700); inhibition, % at 2.6 µM;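 active = inhibition above a cutoff derived from the DMSO control wells, cut at about 28% in these data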;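 also: 0% = MITF dimer wells with DMSO only; inhibitors lower the bead chemiluminescence by keeping MITF from dimerizing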
AlphaScreen intf2 = AlphaScreen optical interference compounds, counter-screen for MITF inhibitor project, biochemical, triplicate; shares compounds with MITF inh; LysRS AlphaScreen counterscreen, signal interference; inhibition, % at 2.6 µM; actives 7.6% (n = 4,700); AID 1259376, 2018;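 active = inhibition above a cutoff derived from the DMSO control wells, cut at about 30% in these data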
Starred values were filed as active, the others as inactive; x = not tested or not shown.

SMILES | GPR151 ag | MITF inh | TEAD-YAP inh | FBW7 act | MITF inh conf | AlphaScreen intf2
Cn1c(Nc2ccc(-n3cc(CC(=O)NCCc4ccc(O)cc4)c4ccccc43)nn2)nc2ccccc21 | -1 | 22 | 6 | 0 | x | x
COc1ccc(-c2cnc(N3CCC4(CC3)OCCO4)nc2)cc1 | 0 | 5 | -27 | 0 | x | x
COc1ccccc1CN1CCN(Cc2ccc3ccccc3c2)CC1 | 0 | 78* | 6 | 0 | 18 | 22
Cc1cccc(NC(=O)CNCCCN2CCOCC2)c1C | 1 | 76* | -2 | 0 | -14 | -6
O=C(CC1(O)C(=O)Nc2ccccc21)c1ccc([N+](=O)[O-])cc1 (centres undefined) | 0 | 8 | -1 | 0 | x | x
CC(=O)O/N=C1\CCc2nonc2\C1=N/Nc1cccc([N+](=O)[O-])c1 | -1 | 21 | 6 | 0 | x | x
CN1CCc2c1nc1ccccc1c2NC(=O)CNC1CC1 | 0 | 53* | -7 | 0 | 16 | 24
CCc1ccc2oc(-c3ccc(NC(=O)COc4cc(C)cc(C)c4)cc3)nc2c1 | 5 | -11 | 1 | 0 | x | x
CC(=O)OC[C@H]1O[C@H](C#Cc2ccc(C(C)(C)C)cc2)C=C[C@@H]1OC(C)=O | 0 | -2 | x | 0 | x | x
CCN(CC)S(=O)(=O)c1cc(C(=O)Oc2cccc(NC(=O)c3ccc(Br)cc3)c2)ccc1C | 0 | -7 | 20 | 0 | x | x
CCOc1ccc(/C=C/C(=O)Nc2nc3ccc(S(C)(=O)=O)cc3s2)cc1OC | 0 | 73* | -1 | 0 | -1 | 2
FC(F)(F)c1ccc(CN2CCSCC2)cc1 | -1 | 58* | 8 | 0 | 9 | 17
COc1ccc(C2CC(c3ccc(Br)cc3)=NN2c2ccccc2)cc1OC (centres undefined) | -1 | -1 | -13 | 0 | x | x
CC1CCCC(N2CCN(Cc3ccccc3[N+](=O)[O-])CC2)C1 (centres undefined) | 0 | 82* | 0 | 0 | 2 | -2
COc1ccc(OCCOc2ccc(C=C3C(=O)NC(=S)NC3=O)cc2OC)cc1 | 2 | 8 | 8 | 0 | x | x
CCN(CCCNC(=O)CCS(=O)(=O)c1ccc(C)cc1)c1cccc(C)c1 | 0 | 1 | 0 | 0 | x | x
O=C(CN1CCCCC1)NC(c1ccccc1)c1ccccc1 | -1 | 53* | -6 | 0 | 13 | 7
CC1CN(Cc2ccc(F)c(F)c2)CC(C)O1 (centres undefined) | 1 | 61* | 2 | 1 | 3 | 1
CC(=O)Nc1ccc(C(=O)NC(CC(=O)O)c2cccc([N+](=O)[O-])c2)cc1 (centres undefined) | 1 | 60* | 7 | 0 | -2 | 1
CC1CN(CCC(=O)NCCc2nc3ccccc3n2C)Cc2cc(Cl)ccc2O1 (centres undefined) | 0 | 18 | -3 | 0 | x | x
O=C(/C=C/c1cccs1)Nc1nc(-c2ccc([N+](=O)[O-])cc2)cs1 | 1 | -4 | 1 | 0 | x | x
COc1ccc(CN2CCN(S(=O)(=O)c3ccc(F)cc3)CC2)cc1OC | -2 | 53* | 5 | 1 | -1 | 10
Cc1nn2c(NCCCN3CCCC3=O)c3c(nc2c1-c1cccs1)CCC3 | -1 | 10 | 3 | 0 | x | x
CCOc1cc(CN2CCN(S(C)(=O)=O)CC2)ccc1OC | -1 | 55* | -15 | 0 | -9 | -2
COc1ccc(-c2nc(CSc3nnc(C)n4c3cc3occc34)c(C)o2)cc1OC | 1 | 12 | 6 | 0 | x | x
SMILES | GPR151 ag | MITF inh | TEAD-YAP inh | FBW7 act | MITF inh conf | AlphaScreen intf2
CCC(C)c1ccc(OCCN2CCN(CC)CC2)cc1 (centres undefined) | 1 | 56* | 3 | 0 | 8 | 11
COc1ccc(OC)c(CN2CCN(S(=O)(=O)c3ccc(F)cc3)CC2)c1 | -1 | 58* | 5 | 1 | 12 | 18
COc1cc(Br)cc(C=Nc2ccc(Cl)c(S(=O)(=O)N(C)C)c2)c1O | 1 | -9 | 4 | 0 | x | x
CSc1ccc(CN2CCN(C(=O)C(c3ccccc3)c3ccccc3)CC2)cc1 | -2 | 53* | -3 | 0 | 0 | 0
CCOC(=O)c1ccc(-n2c(=S)sc3c2nc(SCC(=O)NCc2ccccc2)n2c4ccccc4nc32)cc1 | 0 | 60* | 7 | 0 | -4 | -8
COc1ccc(CN2CCN(Cc3cccc4ccccc34)CC2)cc1 | 0 | 57* | 10 | 0 | 21 | 19
NC(=O)CN1C(=O)C(O)(CC(=O)c2ccc3c(c2)OCCO3)c2ccccc21 (centres undefined) | 0 | 19 | 12 | 0 | x | x
Cc1cc(C(C)(C)C)ccc1OCCOCCN(C)C | 2 | 72* | 12 | 0 | -2 | -7
CN1CCCN(Cc2ccc([N+](=O)[O-])s2)CC1 | 0 | 52* | 0 | 0 | 4 | 6
Nc1nc(Nc2ccccc2)cc(Nc2ccc(N3CCOCC3)cc2)n1 | -2 | 5 | 15 | 0 | x | x
Cc1cccc(NCc2ccncc2)c1 | -1 | 77* | 5 | 0 | 21 | 20
O=C1c2ccccc2NC2(CCCCC2)N1NS(=O)(=O)c1ccccc1 | -1 | 5 | 0 | 0 | x | x
Cc1ccc(NC(=O)Nc2ccccc2)c([N+](=O)[O-])c1 | 2 | 8 | -74 | 0 | x | x
CC(C)c1ccc(NC(=O)C2C3C=CC4(O3)C2C(=O)N(Cc2cccs2)C4C(=O)NC2CCCCC2)cc1 (centres undefined) | -1 | -7 | -2 | 0 | x | x
O=c1[nH]c2ccccc2n1CN1CCc2ccccc2C1 | 1 | 51* | -1 | 0 | 11 | 13
OCc1nc2ccccc2n1CCOc1ccc(Cl)cc1 | 0 | -11 | -6 | 0 | x | x
O=C(CSc1ccccc1)N1CCOc2ccc(-c3ccncc3)cc21 | -1 | 11 | 34* | 0 | x | x
O=C(CCCn1c(=S)[nH]c2ccccc2c1=O)N1CCOCC1 | 1 | 114* | 1 | 0 | 1 | 0
CN(C)CCCNCC(=O)NN(c1ccccc1)c1ccccc1 | 1 | 64* | 2 | 0 | -7 | -2
COc1ccc(CNC(C)c2ccc(-n3ccnc3)cc2)cc1F (centres undefined) | 1 | 66* | 0 | 0 | 14 | 19
CCNCC(=O)c1[nH]c(C)c(C(C)=O)c1C | 0 | 51* | 6 | 0 | -4 | -4
O=C(c1cccnc1)N1CCN(Cc2cccc3ccccc23)CC1 | 0 | 51* | -4 | -1 | -12 | -8
N/C(=N\O)c1ccc(Oc2ccc(Oc3ccc(/C(N)=N/O)cc3)cc2)cc1 | 0 | 3 | 84* | 2 | x | x
Cc1ccc(OCCN2CCN(C)CC2)c([N+](=O)[O-])c1 | 2 | 76* | -10 | 0 | -9 | 0
O=C(N/N=C/c1ccccc1O)/C(=C/c1ccccc1)NC(=O)c1ccccc1 | 2 | 3 | 6 | 0 | x | x
COc1ccc(C)cc1N(CC(=O)Nc1ccc(F)cc1F)S(C)(=O)=O | 0 | 52* | -6 | 0 | -2 | 13
CC1(C)[C@H]2CC=C(CN3CCC(C4(Cc5ccccc5F)NC(=O)NC4=O)CC3)[C@@H]1C2 (some centres undefined) | 1 | -13 | 4 | 0 | x | x

From PubChem
